Drawing on PubChem BioAssay AID449762 (Southern Research Specialized Biocontainment Screening …, 2010), this text covers inhibition for 95 compounds.

About 1,900 (0.58%) of roughly 330,000 compounds were called active. Not shown: some 4% with an inconclusive outcome. No stated cut-off is given here; in the data, inconclusive means inhibition above about 70% without an active follow-up result; inactive means below that. The list is a sample of the results. Measured potencies and affinities stand elsewhere.

This experiment in a line: M. tuberculosis growth inhibition, HTS (AID 449762).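 Further: bacterial growth assessed after seven days of incubation.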 The note with it: M. tuberculosis H37Rv growth inhibition, 7H9 media; at 25 µM; stronger effect = higher value.
Turning to `CCOC(=O)c1nsnc1NCCCl`, the inhibition is 4.35% (inactive).

On to `COc1cccc(/C(C)=N/Nc2ccc(S(=O)(=O)N3CCCCC3)cn2)c1`, for which the inhibition is -2.89% (inactive).

As for `C/C(=N\Nc1ccc(S(=O)(=O)N2CCCCC2)cn1)c1ccc(O)cc1`, the inhibition was -0.43% (inactive).

Turning to `CC(=O)Nc1ccc(S(=O)(=O)Nc2ccccc2N2CCOCC2)cc1`, the inhibition was 5.3% (inactive).

With `CCCCN(C)CCCNC(=O)c1cn(CC)c2ccc(S(=O)(=O)N3CCOCC3)cc2c1=O`, the inhibition was 3.29% (inactive).

As to `CCCN(CCC)CCCNC(=O)c1cn(CC)c2ccc(S(=O)(=O)N3CCOCC3)cc2c1=O`, the inhibition was 3.73% (inactive).

`Cc1ccc(S(=O)(=O)n2nc(OC(=O)c3ccccc3F)cc2N)cc1`: the inhibition was 1.24% (inactive).

For the compound `O=c1[nH]nnc2sc3c(c12)CCCC3`, the inhibition is 1.62% (inactive).

On to `COc1cc(NS(=O)(=O)c2ccc(NC(=S)NC(=O)c3sc4ccccc4c3Cl)cc2)nc(OC)n1`, for which the inhibition was -0.21% (inactive).

As for `Cc1ccc(-c2csc(NC(=O)CN3CCC(C(N)=O)CC3)n2)cc1`, the inhibition is 2.15% (inactive).

For the compound `COc1ccc(C(=O)C2CCN(CC(=O)Nc3ccc(C)cc3)CC2)cc1`, the inhibition was 8.88% (inactive).

With `Cc1ccc(-c2oc3ccccc3c(=O)c2O)cc1`, the inhibition was 27.6% (inactive).

For `O=c1c(O)c(-c2ccc3c(c2)OCO3)oc2ccccc12`, the inhibition was 35.4% (inactive).

For the compound `CCOC(=O)CNC(=O)CNC(=O)c1ccc(OCC(C)C)cc1`, the inhibition was 22.7% (inactive).

Regarding `CCOC(=O)c1sc2c(c1C)C(c1cccs1)C1=C(CCCC1=O)N2` (stereo not given), the inhibition was 11.9% (inactive).

Take `Cn1c(=O)c2c(nc(NCc3ccc4c(c3)OCO4)n2C)n(C)c1=O`: the inhibition is -2.77% (inactive).

For `COc1ccccc1CCNC(=O)C(=O)Nc1cc2c3c(c1)CC(=O)N3CCC2`, the inhibition was 57.3% (inactive).

For the compound `O=C(CSc1nnc(CNC(=O)c2ccccc2)o1)c1ccc(Cl)cc1`, the inhibition is 1.96% (inactive).

Turning to `O=C(O)CSc1ccccn1`, the inhibition was 2.15% (inactive).

Turning to `O=C(O)CCSc1ccccn1`, the inhibition was -6.45% (inactive).

Turning to `COC(=O)CC1C(=O)NCCN1C(=O)c1ccc([N+](=O)[O-])cc1` (stereo not given), the inhibition is -0.41% (inactive).

Consider `O=S(=O)(Nc1ccc(Cl)cn1)c1ccc(F)cc1`, for which the inhibition was -1.48% (inactive).

As to `COc1cc2c(cc1NC(=O)COC(=O)[C@@H](NS(=O)(=O)c1ccccc1)C(C)C)oc1ccccc12`, the inhibition is 6.17% (inactive).

For the compound `Clc1ccc(N2CCNCC2)nn1`, the inhibition is -10.1% (inactive).

As for `COc1cc(NC(=O)c2c(-c3ccccc3Cl)noc2C)c2ncccc2c1`, the inhibition is -6.92% (inactive).

Regarding `Cc1onc(-c2ccccc2Cl)c1C(=O)Nc1cccc2cccnc12`, the inhibition was 14.3% (inactive).

On to `Cn1cc(S(=O)(=O)N2CCC3(CC2)OCCO3)c(=O)n(C)c1=O`, for which the inhibition is -0.14% (inactive).

With `CC1=C(C(=O)OCc2ccccc2)C(c2cccc(F)c2)NC(=O)N1` (stereo not given), the inhibition was -8.13% (inactive).

As for `Cc1cccc(-n2ncc3c2CCCC3NC(=O)C2=CC(=O)CC(C)(C)O2)c1C` (stereo not given), the inhibition was -0.85% (inactive).

On to `Cc1ccc(N(CC(=O)Nc2cc(C)cc(C)c2)S(=O)(=O)c2c(C)noc2C)cc1`, for which the inhibition was 6.89% (inactive).

Take `O=C(OCC(=O)C12CC3CC(CC(C3)C1)C2)c1ccccc1O`: the inhibition is 6.66% (inactive).

For the compound `CN(C)C(=O)c1cccn1-c1ncc(C(F)(F)F)cc1Cl`, the inhibition is -4.51% (inactive).

Take `Cc1cc(C)cc(NC(=O)c2cccn2-c2ncc(C(F)(F)F)cc2Cl)c1`: the inhibition was 6.22% (inactive).

As to `NC(=O)CCNC(=O)c1ccc(Cl)cc1`, the inhibition is -5.92% (inactive).

For the compound `Cc1ccc(NC(=O)CN2C(=O)C3CC=CCC3C2=O)cc1S(=O)(=O)N1CCOCC1` (stereo not given), the inhibition is -2.53% (inactive).

Turning to `CC(/C=C/c1ccccc1)=N\NC(=S)NC(C)C`, the inhibition is 28.1% (inactive).

In the case of `COC(=O)N/N=C(C)/C=C/c1ccccc1`, the inhibition was -8.99% (inactive).

For `Cc1ncc(CSc2nnnn2-c2ccccc2)c(N)n1`, the inhibition is 1.43% (inactive).

Consider `O=C(O)Cn1c(SCc2ccccc2)nc2ccccc21`, for which the inhibition was 2% (inactive).

For `O=C(O)CCn1c(SCc2ccccc2)nc2ccccc21`, the inhibition was 2.64% (inactive).

Regarding `COC(=O)C1=C(c2ccc(OC)c(OC)c2)C[C@@H]2CC[C@H]1N2C(=O)NC1Cc2ccccc2C1`, the inhibition is -10% (inactive).

Consider `Cc1ccc(C(=O)Nc2ccccc2NC(=O)c2ccc(C)o2)o1`, for which the inhibition is 7.31% (inactive).

For `Cc1cc(C(=O)CSc2nnc(N)s2)c(C)n1CCc1ccc(Cl)cc1`, the inhibition is 9.47% (inactive).

In the case of `Cc1cc(C(=O)CSc2nnnn2C)c(C)n1CCc1ccc(Cl)cc1`, the inhibition is 4.63% (inactive).

As to `COc1ccc(/C=N/Nc2nc(N3CCCC3)nc(N3CCCC3)n2)cc1`, the inhibition was -3.33% (inactive).

In the case of `Oc1ccc(/C=N/Nc2cc(N3CCCC3)nc(N3CCCC3)n2)cc1`, the inhibition is 4.32% (inactive).

Consider `CCN(CC)C(=O)CSc1nc2[nH]ncc2c(=O)[nH]1`, for which the inhibition is -0.87% (inactive).

For `Cc1ccc(C)c2c1[nH]c1ccccc12`, the inhibition is 6.73% (inactive).

As to `COc1cc2[nH]c3ccccc3c2cc1C`, the inhibition was -8.31% (inactive).

With `O=c1oc(CCO)cc2ccc(Br)cc12`, the inhibition is 9.08% (inactive).

Regarding `COc1ccccc1NC(=O)c1c[nH]c2ccccc12`, the inhibition is 0.76% (inactive).

Take `O=C(CCN1C(=O)/C(=C/c2ccccc2Cl)SC1=S)N1CCOCC1`: the inhibition is 69% (inactive).

Take `CN1CCN(C(=O)CCN2C(=O)/C(=C/c3ccccc3Cl)SC2=S)CC1`: the inhibition is 49.8% (inactive).

Consider `O=C(CCN1C(=O)/C(=C/C=C/c2ccccc2)SC1=S)Nc1ccccn1`, for which the inhibition was -4.47% (inactive).

As for `Cc1ccc(/C=C2\SC(=S)N(CCCC(=O)Nc3ccccn3)C2=O)cc1`, the inhibition is 0.58% (inactive).

Consider `COC(=O)c1ccc(NC(=S)NC(=O)c2cccnc2)cc1`, for which the inhibition is -0.36% (inactive).

As for `COc1ccccc1-n1c(O)c(C=NCCN2CCNCC2)c(=O)[nH]c1=O`, the inhibition was -7.53% (inactive).

With `COC(=O)c1ccc(NC(=O)c2ccc3nccnc3c2)cc1`, the inhibition was -7.47% (inactive).

Turning to `CCN(CC)S(=O)(=O)c1ccc(S(=O)(=O)Nc2c(C)nn(C)c2C)cc1`, the inhibition is -5.92% (inactive).

For the compound `COc1ccc(-c2c(C(F)(F)F)oc3cc(OCC(=O)Nc4ccccc4C(F)(F)F)ccc3c2=O)cc1OC`, the inhibition is 10.6% (inactive).

For `CSc1nncc(-c2ccccc2)n1`, the inhibition was -0.45% (inactive).

With `O=C(Cc1ccc(F)cc1)N1CCC(N2CCC(C(=O)N3CCOCC3)CC2)CC1`, the inhibition is 4.87% (inactive).

As to `CCCCn1nnc(NC(=O)CCC)n1`, the inhibition is -12.6% (inactive).

Turning to `OC1(c2ccccc2)CCN(Cc2ccccc2)C2CCCCC21` (stereo not given), the inhibition was -3.63% (inactive).

`OC(c1ccccc1)C1CN(Cc2ccccc2)CCC1(O)c1ccccc1` (stereo not given): the inhibition is 2.62% (inactive).

For the compound `CN1C(C(=O)NCc2ccc(OC(F)(F)F)cc2)CC2Cn3c(nc4ccccc43)C21` (stereo not given), the inhibition was -3.09% (inactive).

Take `CN1C(C(=O)NCc2ccc(OC(F)(F)F)cc2)CC2Cn3c(nc4cc5ccccc5cc43)C21` (stereo not given): the inhibition is 57.5% (inactive).

`Cc1ccc(S(=O)(=O)N[C@H](C(=O)N2CCC(C(=O)N[C@@H](CCC(N)=O)C(=O)O)CC2)C(C)C)cc1`: the inhibition is -8.96% (inactive).

Regarding `CN1CCN2c3ncccc3Cc3ccccc3C2C1` (stereo not given), the inhibition is -1.61% (inactive).

As for `CN1CCN2c3ncccc3Cc3ccccc3[C@@H]2C1`, the inhibition was 8.88% (inactive).

On to `O=C(c1cc(C(=O)N2CCOCC2)c2nc3ccccc3n2c1)c1ccccc1O`, for which the inhibition is 1.28% (inactive).

With `COc1ccc(C(=O)CSc2nnc(CNc3ccc(F)cc3)o2)cc1`, the inhibition is 15.6% (inactive).

As for `COc1ccc(C(=O)CSc2nnc(CNc3ccc(C)cc3C)o2)cc1`, the inhibition is -7.42% (inactive).

Take `C=CCNC(=O)COC(=O)c1ccc(Sc2nncn2C)c([N+](=O)[O-])c1`: the inhibition was -2.55% (inactive).

Take `COc1ccc(CC(=O)N(Cc2ccccc2)c2ccc(C)cc2)cc1S(=O)(=O)N1CCOCC1`: the inhibition is 4.3% (inactive).

As for `CCOC(=O)CCc1cnccc1-c1cccc(OC)c1O`, the inhibition was 4.79% (inactive).

Consider `CCCN1C(=O)N(c2cccc(C)c2)C(C)(O)CC1(C)C` (stereo not given), for which the inhibition was 0.42% (inactive).

In the case of `O=C(c1cccc(C(F)(F)F)c1)N1CCN(C2CCCCC2)CC1`, the inhibition was 6.41% (inactive).

Take `CN(C)CC/C=C1/c2ccccc2Sc2ccc(Cl)cc21`: the inhibition was 39% (inactive).

With `CC[N+](C)(C)CC/C=C1/c2ccccc2Sc2ccc(Cl)cc21`, the inhibition is -9.06% (inactive).

With `CN(CCOc1ccc(-c2ccn(S(=O)(=O)c3ccc(Cl)cc3)n2)cc1)c1ccccn1`, the inhibition is 7.05% (inactive).

With `Cc1ccc(-c2noc(CCC(=O)N3CCCc4ccccc43)n2)cc1`, the inhibition is 6.56% (inactive).

As to `CCOC(=O)c1c(NC(=O)COC(=O)Cc2n[nH]c(=O)c3ccccc23)sc(C(=O)NC)c1C`, the inhibition was -12.1% (inactive).

`O=[N+]([O-])c1cccc(-c2nc(-c3ccccc3)c(-c3cccs3)[nH]2)c1`: the inhibition was 1.45% (inactive).

For the compound `O=[N+]([O-])c1cccc(-c2nc(-c3cccs3)c(-c3cccs3)[nH]2)c1`, the inhibition was 1.58% (inactive).

Regarding `CN(C)c1ccc(C=C2C(=O)OC(C)(C)OC2=O)cc1`, the inhibition is 2.97% (inactive).

As for `CC1=NN(c2ccccc2)C(=O)/C1=C/c1ccc[nH]1`, the inhibition is 1.35% (inactive).

Turning to `COc1cc2cc(Oc3ccc4ccc(=O)oc4c3)c(=O)oc2cc1O[C@@H]1O[C@H](CO)[C@@H](O)[C@H](O)[C@H]1O`, the inhibition was -3.36% (inactive).

For the compound `CC(C)(C)C1CCC2(CC1)Nc1cccc3cccc(c13)N2`, the inhibition is 28.8% (inactive).

For `c1cc2c3c(cccc3c1)NC1(CCCCC1)N2`, the inhibition is -8.51% (inactive).

On to `Cc1cc(C(=O)N2CCN(Cc3ccccc3)CC2)on1`, for which the inhibition was 4.33% (inactive).

For the compound `CN1C(=O)N(C)C2(c3ccccc3)Nn3c(s/c(=C/c4ccccc4F)c3=O)=NC12c1ccccc1` (stereo not given), the inhibition was 1.37% (inactive).

On to `CCCC(C)C(=O)Nc1ccccc1C(=O)OCC` (stereo not given), for which the inhibition is -6.12% (inactive).

As for `CC1=C(C#N)C(c2cccnc2)C2=C(CC(c3ccc(Cl)cc3)CC2=O)N1` (stereo not given), the inhibition is 49.6% (inactive).

Take `COc1ccc(C2C(C#N)=C(C)NC3=C2C(=O)CC(C)(C)C3)cc1` (stereo not given): the inhibition is 2.98% (inactive).
